From PubChem BioAssay come the findings set out here.

Active and inactive are the calls of the source.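 How the source made its calls, unless noted: active means efflux inhibition above 0.42, the validation set average plus 4 SD; inconclusive means no clear call, values can overlap the other calls; inactive means the rest.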

By inhibition is commonly meant the drop in the measured response relative to a control, in per cent.

Test [1] is described as follows: reduced mouse 2C T cell binding to pMHC/ICAM-1 vesicles – MLPCN validation set, flow cytometry, LFA-1/ICAM-1 modulator project, pilot screen (AID 2523;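 active means response below a set limit, under 55% cells CD8-positive and vesicle-bound, and CD8 cells' 90th-percentile brightness under 279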;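 on vesicle binding response: mean PE anti-B7-1 fluorescence of CD8+ cells relative to row control; 100% = QL9-loaded vesicles with DMSO vehicle in the same plate row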). Particulars: 2C mouse CD8+ T cells, at 7 µM, stronger effect = lower value; double positive events: measured here: CD8+/vesicle+ event percentage. (In general: Flow cytometry measures light scatter and fluorescence of single cells or particles in a stream.)

The target of test [2] is Integrin beta-1 (Homo sapiens) + Integrin alpha-4 (Homo sapiens) (UniProt P13612+P05556). As to the kind of experiment: alpha4beta1 integrin LIBS antibody binding reduction – U937 cells, HUTS-21 mAb, flow cytometry, validation set, VLA-4 allosteric modulator project, pilot screen (AID 2674;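 active means inhibition above 50%, about 3 SD of the validation set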;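 further: antibody binding induced by the VLA-4 ligand LDV present at three times its Kd; 0% = LDV ligand with antibody and no compound and 100% = antibody without LDV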). To be noted: HUTS-21 LIBS mAb binding, at 6.7 µM, stronger effect = higher value, binding induced by LDV ligand.
Chain of Integrin beta-1 (Homo sapiens) + Integrin alpha-4 (Homo sapiens) (P05556 whole entry, looked up): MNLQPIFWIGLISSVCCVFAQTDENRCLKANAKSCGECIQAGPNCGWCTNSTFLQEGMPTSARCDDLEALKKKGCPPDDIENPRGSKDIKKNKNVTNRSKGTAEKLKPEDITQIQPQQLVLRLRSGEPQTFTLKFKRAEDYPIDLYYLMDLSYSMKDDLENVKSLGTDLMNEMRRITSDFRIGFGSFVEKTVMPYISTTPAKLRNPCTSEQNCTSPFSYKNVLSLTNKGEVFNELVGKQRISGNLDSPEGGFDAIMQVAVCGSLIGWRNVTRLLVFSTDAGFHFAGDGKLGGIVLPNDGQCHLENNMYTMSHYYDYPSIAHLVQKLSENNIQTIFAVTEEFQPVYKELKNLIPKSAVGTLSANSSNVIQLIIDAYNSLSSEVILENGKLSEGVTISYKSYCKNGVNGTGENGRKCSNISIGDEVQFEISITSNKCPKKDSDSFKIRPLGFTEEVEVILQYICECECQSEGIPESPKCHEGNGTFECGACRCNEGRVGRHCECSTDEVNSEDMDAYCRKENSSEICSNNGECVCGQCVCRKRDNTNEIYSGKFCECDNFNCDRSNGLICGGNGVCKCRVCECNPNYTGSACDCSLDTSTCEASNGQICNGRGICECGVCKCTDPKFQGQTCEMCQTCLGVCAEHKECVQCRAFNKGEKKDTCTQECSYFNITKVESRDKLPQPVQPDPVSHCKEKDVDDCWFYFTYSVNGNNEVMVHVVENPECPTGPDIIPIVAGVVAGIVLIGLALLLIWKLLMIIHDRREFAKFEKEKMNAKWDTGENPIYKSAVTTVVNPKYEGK
Chain of Integrin beta-1 (Homo sapiens) + Integrin alpha-4 (Homo sapiens) (P13612 whole entry, looked up): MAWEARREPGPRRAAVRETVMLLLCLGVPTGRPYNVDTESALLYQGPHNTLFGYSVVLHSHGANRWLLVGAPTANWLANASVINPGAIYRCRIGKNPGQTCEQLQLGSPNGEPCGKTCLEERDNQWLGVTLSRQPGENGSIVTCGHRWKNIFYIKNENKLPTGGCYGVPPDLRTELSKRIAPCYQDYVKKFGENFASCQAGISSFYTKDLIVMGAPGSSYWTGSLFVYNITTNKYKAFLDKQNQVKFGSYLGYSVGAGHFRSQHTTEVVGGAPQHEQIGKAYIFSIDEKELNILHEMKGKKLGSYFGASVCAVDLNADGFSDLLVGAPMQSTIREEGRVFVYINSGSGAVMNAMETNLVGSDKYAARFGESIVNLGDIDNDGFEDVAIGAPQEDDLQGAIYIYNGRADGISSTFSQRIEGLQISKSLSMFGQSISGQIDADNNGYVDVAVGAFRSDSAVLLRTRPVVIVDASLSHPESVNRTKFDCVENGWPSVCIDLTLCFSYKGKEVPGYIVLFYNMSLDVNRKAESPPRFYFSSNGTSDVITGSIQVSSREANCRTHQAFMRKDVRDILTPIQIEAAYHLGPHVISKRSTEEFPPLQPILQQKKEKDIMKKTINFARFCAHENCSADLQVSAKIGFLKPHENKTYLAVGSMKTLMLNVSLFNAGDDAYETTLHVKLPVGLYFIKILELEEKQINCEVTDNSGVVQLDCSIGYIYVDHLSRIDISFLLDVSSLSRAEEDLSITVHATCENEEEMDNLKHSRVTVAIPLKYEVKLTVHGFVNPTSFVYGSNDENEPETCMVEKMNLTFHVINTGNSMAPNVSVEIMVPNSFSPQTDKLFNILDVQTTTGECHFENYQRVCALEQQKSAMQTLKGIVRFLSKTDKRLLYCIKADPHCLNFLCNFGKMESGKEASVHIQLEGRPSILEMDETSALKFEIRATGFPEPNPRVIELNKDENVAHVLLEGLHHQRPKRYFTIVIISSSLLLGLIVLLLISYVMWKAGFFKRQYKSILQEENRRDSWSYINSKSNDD

Test [3] can be described thus: calorie-restriction mimetic ROS inhibitors, yeast – validation compound set, pilot screen (AID 2706;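 active means superoxide response below 65% of plate, a cut near 3 SD across the whole screen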;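 further: yeast exposed to compound for one week at 30 degrees C before staining; 100% = mean of all compound wells on the same plate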). Particulars: S. cerevisiae aging, superoxide DHE fluorescence; at 10 µM, stronger effect = lower value.
Test [4] addresses Beta-adrenergic receptor kinase 1 (Homo sapiens) (UniProt P25098). As to the kind of experiment: GRK2 binders displacing RNA aptamer, biochemical, validation, human GRK2, bead flow cytometry (AID 488806;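 active means aptamer binding inhibition above 30%, about 3 SD of noise from non-fluorescent compounds; inactive means inhibition at or below 30%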). Particulars: bead-bound GRK2, FAM-aptamer displacement, at 10 µM, stronger effect = higher value.
Test [5] deals with Beta-2 adrenergic receptor (Homo sapiens) (UniProt P07550). Description: agonist-induced loss of surface beta2AR – cell-based, FAP fluorogen, flow cytometry, validation set, pilot screen (AID 504459;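 active means percent response above 42, roughly 3 SD of non-fluorescent test compounds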;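 further: agonist-driven loss of surface beta2AR via internalization measured by FAP dye flow cytometry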). Particulars: Am2.2-beta2AR cells, at 10 µM, stronger effect = higher value.
Chain of Beta-2 adrenergic receptor (Homo sapiens) (P07550 whole entry, looked up): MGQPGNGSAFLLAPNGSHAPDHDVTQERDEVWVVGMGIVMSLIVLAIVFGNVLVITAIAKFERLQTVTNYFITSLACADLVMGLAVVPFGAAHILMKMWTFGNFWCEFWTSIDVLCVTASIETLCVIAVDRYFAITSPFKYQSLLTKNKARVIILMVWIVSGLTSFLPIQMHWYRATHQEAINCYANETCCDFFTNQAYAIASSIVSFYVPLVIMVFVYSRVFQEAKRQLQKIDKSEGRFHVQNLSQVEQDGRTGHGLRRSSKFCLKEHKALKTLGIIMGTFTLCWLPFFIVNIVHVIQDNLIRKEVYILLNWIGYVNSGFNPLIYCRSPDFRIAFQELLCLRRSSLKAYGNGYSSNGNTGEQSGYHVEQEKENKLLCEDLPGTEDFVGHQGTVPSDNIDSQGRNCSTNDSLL
In test [6] the target is AP-2 complex subunit beta (Homo sapiens) (UniProt P63010). Description: beta-arrestin/AP2 interaction blockers – biochemical, validation set, GST-AP2 beads, flow cytometry, pilot screen (AID 504541;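 active means inhibition above 54%, about 3 SD of non-fluorescent compounds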;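 further: AP2 carries R879A mutation and is captured from E. coli lysate; bead-bound FITC arrestin peptide fluorescence measuring arrestin peptide binding to AP2; 0% = DMSO wells and 100% = excess unlabeled arrestin peptide control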). Particulars: FITC arrestin peptide, at 10 µM, stronger effect = higher value, AP2 beta2 appendage fragment, R879A mutant.
Chain of AP-2 complex subunit beta (Homo sapiens) (P63010 whole entry, looked up, the tested form may be a part, one chain of several): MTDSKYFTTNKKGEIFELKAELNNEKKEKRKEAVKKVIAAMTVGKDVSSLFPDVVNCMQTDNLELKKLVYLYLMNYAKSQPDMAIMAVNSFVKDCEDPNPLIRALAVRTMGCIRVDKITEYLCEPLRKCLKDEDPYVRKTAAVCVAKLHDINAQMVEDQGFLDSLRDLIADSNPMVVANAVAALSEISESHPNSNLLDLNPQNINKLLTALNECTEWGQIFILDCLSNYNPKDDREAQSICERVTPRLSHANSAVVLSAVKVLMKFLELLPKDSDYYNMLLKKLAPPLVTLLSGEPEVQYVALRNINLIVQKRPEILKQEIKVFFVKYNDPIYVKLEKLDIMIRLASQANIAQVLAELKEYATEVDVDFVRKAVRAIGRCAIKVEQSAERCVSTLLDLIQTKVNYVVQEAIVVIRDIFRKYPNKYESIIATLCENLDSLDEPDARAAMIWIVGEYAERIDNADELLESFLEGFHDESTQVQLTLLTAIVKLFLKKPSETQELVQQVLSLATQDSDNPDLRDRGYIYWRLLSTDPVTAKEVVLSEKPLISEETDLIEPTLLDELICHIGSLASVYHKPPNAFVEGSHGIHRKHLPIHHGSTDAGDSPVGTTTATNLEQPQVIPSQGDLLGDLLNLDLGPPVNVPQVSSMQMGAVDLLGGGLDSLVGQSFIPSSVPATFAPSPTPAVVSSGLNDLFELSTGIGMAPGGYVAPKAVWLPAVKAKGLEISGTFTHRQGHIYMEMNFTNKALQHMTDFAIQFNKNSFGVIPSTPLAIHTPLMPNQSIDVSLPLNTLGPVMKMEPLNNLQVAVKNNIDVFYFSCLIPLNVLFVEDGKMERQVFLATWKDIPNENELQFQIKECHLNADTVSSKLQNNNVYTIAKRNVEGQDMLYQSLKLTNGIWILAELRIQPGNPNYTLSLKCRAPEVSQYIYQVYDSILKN
Test [7] is described as follows: cytosolic pH regulators acting via V-ATPase – S. cerevisiae, pHLuorin, HTS validation (AID 504600; in the data active means response above about 15%;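 further: plate controls were DMSO for no effect and reference compound for full effect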). To be noted: V-ATPase proton transport, at 10 µM, stronger effect = higher value.
Test [8] deals with anti-desmoglein-3 scFv antibody binding to human DSG3. Description: blockers of pathogenic pemphigus antibody–desmoglein-3 binding – biochemical, validation compound set, bead-based, flow cytometry, pilot screen (AID 588368;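 active means binding below the plate cutoff, the plate median minus 3 SD, with a reading above zero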;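 further: signal is the median channel fluorescence of bead-bound GFP antibody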). To be noted: Protein G beads, DSG3-Fc, scFv-GFP binding, at 10 µM, stronger effect = lower value.
Test [9] can be described thus: Nile Red efflux blockade in pump-expressing yeast – validation compound set, multiplex, phenotypic, pilot screen (AID 588506).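 Further: Nile Red retained in cells so higher fluorescence means more efflux inhibition; 0 = negative control wells and 1 = enniatin B 25 µM full block.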 To be noted: S. cerevisiae pump-expressing triplex, Nile Red efflux flow cytometry; at 10 µM; stronger effect = higher value; the pumps come from Candida albicans.
Test [10] addresses ATP-binding cassette sub-family B member 6 (Homo sapiens) (UniProt Q9NP58). As to the kind of experiment: blockers of ABCB6-driven porphyrin uptake – K562-ABCB6 cells, flow cytometry, validation set, pilot screen (AID 588550;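 active means inhibition above the screen-wide mean plus 3 SD, about 51%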;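 further: 0% = DMSO wells and 100% = benzethonium chloride 70 µM positive control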). Particulars: K562-ABCB6 porphyrin accumulation, 1 h, at 10 µM, stronger effect = higher value.
Test [11] can be described thus: AML differentiation inducers, ER-HoxA9 marrow cells – cell-based, GFP/MAC1 double positive, flow cytometry, validation set, primary screen (AID 588685;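 active means differentiation response of at least 50%, scaled between solvent and reference control, from cells with both markers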;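 further: compound exposure lasts four days before antibody staining and flow analysis; 0% = DMSO wells and 100% = 5 µM fulvestrant positive control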). Particulars: stronger effect = higher value, normalized: vehicle 0, fulvestrant 100.

Chain of Beta-adrenergic receptor kinase 1 (Homo sapiens) (P25098 whole entry, looked up): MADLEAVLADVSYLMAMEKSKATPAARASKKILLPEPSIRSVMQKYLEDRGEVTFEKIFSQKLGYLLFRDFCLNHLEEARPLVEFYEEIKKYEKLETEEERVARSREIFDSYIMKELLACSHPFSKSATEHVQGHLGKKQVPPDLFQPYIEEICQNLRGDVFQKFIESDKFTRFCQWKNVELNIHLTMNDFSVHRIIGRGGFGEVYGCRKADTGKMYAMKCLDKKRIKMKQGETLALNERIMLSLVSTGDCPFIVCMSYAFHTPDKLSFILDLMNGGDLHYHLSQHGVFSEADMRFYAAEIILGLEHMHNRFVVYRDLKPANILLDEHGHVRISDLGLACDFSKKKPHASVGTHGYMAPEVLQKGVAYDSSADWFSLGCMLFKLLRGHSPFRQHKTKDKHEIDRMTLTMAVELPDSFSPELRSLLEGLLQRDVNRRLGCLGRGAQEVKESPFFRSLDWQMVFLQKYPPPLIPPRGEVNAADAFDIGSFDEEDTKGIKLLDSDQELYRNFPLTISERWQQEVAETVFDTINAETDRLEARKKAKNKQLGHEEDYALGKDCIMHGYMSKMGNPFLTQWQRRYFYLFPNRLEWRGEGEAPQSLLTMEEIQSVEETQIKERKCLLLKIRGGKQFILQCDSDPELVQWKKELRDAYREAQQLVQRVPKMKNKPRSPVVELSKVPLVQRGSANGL
Chain of ATP-binding cassette sub-family B member 6 (Homo sapiens) (Q9NP58 whole entry, looked up): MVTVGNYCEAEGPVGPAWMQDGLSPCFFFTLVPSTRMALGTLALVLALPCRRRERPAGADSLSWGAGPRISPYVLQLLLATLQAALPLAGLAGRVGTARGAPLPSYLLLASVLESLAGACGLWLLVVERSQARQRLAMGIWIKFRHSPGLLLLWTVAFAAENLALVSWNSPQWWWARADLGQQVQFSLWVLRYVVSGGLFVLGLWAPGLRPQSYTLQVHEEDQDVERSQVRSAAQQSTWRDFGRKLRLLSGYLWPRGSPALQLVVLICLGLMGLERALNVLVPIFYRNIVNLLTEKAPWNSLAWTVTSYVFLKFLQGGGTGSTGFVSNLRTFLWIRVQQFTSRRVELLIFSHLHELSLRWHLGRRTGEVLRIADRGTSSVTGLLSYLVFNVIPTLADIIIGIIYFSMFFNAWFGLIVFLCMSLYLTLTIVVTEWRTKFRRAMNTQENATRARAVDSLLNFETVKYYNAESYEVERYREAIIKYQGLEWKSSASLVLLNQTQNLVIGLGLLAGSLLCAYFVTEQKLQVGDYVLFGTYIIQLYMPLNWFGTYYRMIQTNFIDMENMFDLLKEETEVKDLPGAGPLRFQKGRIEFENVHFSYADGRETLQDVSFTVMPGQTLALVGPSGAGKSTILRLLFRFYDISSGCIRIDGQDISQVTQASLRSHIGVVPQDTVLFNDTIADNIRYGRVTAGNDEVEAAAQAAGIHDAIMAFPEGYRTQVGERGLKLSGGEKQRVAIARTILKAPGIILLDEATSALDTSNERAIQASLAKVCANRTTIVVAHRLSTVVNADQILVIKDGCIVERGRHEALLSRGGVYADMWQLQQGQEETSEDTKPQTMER

For `CCCN1C[C@H](CSC)C[C@@H]2c3cccc4[nH]cc(c34)C[C@H]21`, in test [1], the double positive events stood at 58.9%. In test [1], the vesicle binding response was 167% (inactive). Besides, the inhibition in test [2] was -8.78% (inactive); in test [6], 1.85% (inactive); in test [10], -37% (inactive). For the same molecule, the superoxide response (% of plate) in [3] is 77.2% (inactive). The aptamer binding inhibition in [4] is -1% (inactive). Further, the response in test [5] was -19.4% (inactive); in test [7] it was 78.5% (active). For the same molecule, in [8], the binding (% of control) was 105% (inactive). For the same molecule, the efflux inhibition (fraction of control) in test [9] was 0 (inactive). Moreover, the differentiation response in test [11] is -10.9% (inactive).
For the molecule `O[C@@H](CNC[C@H](O)c1ccccc1)c1ccccc1`, the double positive events in test [1] is 62.7%. In addition, in [1], the vesicle binding response was 156% (inactive). Further, the inhibition in [2] was -27.7% (inactive); in test [6], 9.85% (inactive); in [10], 1% (inactive). In test [3], the superoxide response (% of plate) is 99.8% (inactive). Besides, the aptamer binding inhibition in test [4] was -3% (inactive). Further, the response in test [5] was 43.5% (active); in test [7], 0.68% (inactive). The binding (% of control) in [8] was 102% (inactive). Further, the efflux inhibition (fraction of control) in test [9] is 0.01 (inactive). Also, the differentiation response in test [11] was 21.6% (inactive).
`CNCCc1ccccn1` displayed a double positive events in test [1] of 60%. For the same molecule, the vesicle binding response in test [1] was 212% (inactive). Also, the values for the inhibition in test [2], in test [6] and in test [10] were 15.1% (inactive), -12.3% (inactive) and 1% (inactive), respectively. In addition, the superoxide response (% of plate) in [3] was 122% (inactive). Also, in [4], the aptamer binding inhibition was -6% (inactive). Besides, the values for the response in [5] and in test [7] were -19.8% (inactive) and -10.1% (inactive), respectively. Also, the binding (% of control) in [8] is 100% (inactive). Further, in test [9], the efflux inhibition (fraction of control) was 0 (inactive). In addition, the differentiation response in [11] was 2.89% (inactive).
`N/C(=N/OS(=O)(=O)c1ccc([N+](=O)[O-])cc1)c1ccncc1`: the double positive events in [1] stood at 61.1%. For the same molecule, the vesicle binding response in [1] is 135% (inactive). For the same molecule, the inhibition was 1.59% (inactive) in test [2], -1.57% (inactive) in [6] and 18% (inactive) in [10]. In test [3], the superoxide response (% of plate) is 108% (inactive). Besides, the aptamer binding inhibition in test [4] is 1% (inactive). The response in test [5] was -5.72% (inactive); in test [7], 6.86% (inactive). The binding (% of control) in [8] was 107% (inactive). Moreover, in test [9], the efflux inhibition (fraction of control) was -0.08 (inactive). In addition, the differentiation response in test [11] is -8.96% (inactive).
`CC1/C(=C\c2ccc(Cl)cc2)C(=O)C2CC1C2(C)C` (centres undefined) gave a double positive events in test [1] of 60.1%. For the same molecule, the vesicle binding response in test [1] was 168% (inactive). Besides, the inhibition is -3.16% (inactive) in test [2], -1.54% (inactive) in [6] and 9% (inactive) in test [10]. Moreover, in test [3], the superoxide response (% of plate) was 94.9% (inactive). In test [4], the aptamer binding inhibition was 2% (inactive). For the same molecule, the results for the response in test [5] and in [7] were -15.2% (inactive) and 0.95% (inactive), respectively. Besides, the binding (% of control) in test [8] was 99.9% (inactive). In addition, in test [9], the efflux inhibition (fraction of control) was 0.05 (inactive). For the same molecule, the differentiation response in [11] is -5.6% (inactive).
As to `O=c1c2ccccc2nc2n1-c1ccccc1CCC2`, the double positive events in test [1] came out at 64.2%. Also, in test [1], the vesicle binding response was 201% (inactive). For the same molecule, the figures for the inhibition in [2], in test [6] and in test [10] were 13% (inactive), -5.56% (inactive) and 0% (inactive), respectively. In addition, the superoxide response (% of plate) in test [3] is 96.9% (inactive). For the same molecule, the aptamer binding inhibition in test [4] is 1% (inactive). In addition, the response in test [5] is -9.83% (inactive); in [7], 0.74% (inactive). Also, the binding (% of control) in [8] is 99.2% (inactive). The efflux inhibition (fraction of control) in test [9] was -0.23 (inactive). Further, the differentiation response in test [11] was 1.22% (inactive).
In turn, `O=C1c2ccccc2C(=O)C1c1ccccc1` yielded a double positive events in [1] of 67%. In addition, the vesicle binding response in test [1] was 512% (inactive). In addition, the figures for the inhibition in test [2], in [6] and in test [10] were 3.14% (inactive), -6.92% (inactive) and 4% (inactive), respectively. In addition, in [3], the superoxide response (% of plate) was 95.2% (inactive). Besides, the aptamer binding inhibition in test [4] was 7% (inactive). Further, the response in test [5] was -32.5% (inactive); in test [7] it was -0.31% (inactive). In [8], the binding (% of control) was 102% (inactive). Further, in test [9], the efflux inhibition (fraction of control) is 0 (inactive). Also, in [11], the differentiation response was -5.97% (inactive).
The molecule `Cc1cccc(C2=N/C(=C\c3cccnc3)C(=O)O2)c1` returned a double positive events in test [1] of 63.6%. Besides, the vesicle binding response in test [1] is 179% (inactive). In addition, the figures for the inhibition in test [2], in test [6] and in test [10] were 5.03% (inactive), -1.05% (inactive) and 3% (inactive), respectively. In test [3], the superoxide response (% of plate) was 98.1% (inactive). The aptamer binding inhibition in test [4] is 2% (inactive). The results for the response in [5] and in test [7] were 13.3% (inactive) and -1.71% (inactive), respectively. For the same molecule, the binding (% of control) in test [8] is 104% (inactive). The efflux inhibition (fraction of control) in test [9] is 0.12 (inactive). In addition, in test [11], the differentiation response was 103% (active).
In test [1], `COc1ccc(CCN=C(N)C(C)c2ccccc2)cc1OC` (centres undefined) gave a double positive events of 62.6%. Further, in test [1], the vesicle binding response is 238% (inactive). Also, the inhibition in [2] is 5.69% (inactive); in test [6] it was -6.07% (inactive); in test [10] it was 5% (inactive). Besides, the superoxide response (% of plate) in [3] was 93.8% (inactive). Moreover, in test [4], the aptamer binding inhibition was 4% (inactive). The response was -11.2% (inactive) in test [5] and -1.3% (inactive) in [7]. The binding (% of control) in test [8] is 97.3% (inactive). In test [9], the efflux inhibition (fraction of control) is -0.04 (inactive). In addition, the differentiation response in test [11] is 7.82% (inactive).
Consider `O=C(Oc1cccccc1=O)c1ccccc1`, for which, in test [1], the double positive events came out at 63.4%. In test [1], the vesicle binding response is 281% (inactive). Besides, the results for the inhibition in [2], in test [6] and in test [10] were 21% (inactive), 1.79% (inactive) and 2% (inactive), respectively. In addition, the superoxide response (% of plate) in test [3] was 105% (inactive). For the same molecule, the aptamer binding inhibition in [4] is 6% (inactive). Besides, the figures for the response in [5] and in [7] were -20.4% (inactive) and -32.2% (inactive), respectively. Further, the binding (% of control) in test [8] is 102% (inactive). Moreover, the efflux inhibition (fraction of control) in test [9] is 0 (inactive). Moreover, the differentiation response in [11] is 5.85% (inactive).
In test [1], `O=c1oc2c(CN3CCN(CCO)CC3)c(O)ccc2cc1-c1ccccn1` registered a double positive events of 62.7%. Besides, the vesicle binding response in test [1] is 150% (inactive). The inhibition in [2] was -14.9% (inactive); in test [6], -9.17% (inactive); in [10], 15% (inactive). Further, the superoxide response (% of plate) in test [3] was 88.3% (inactive). Also, in test [4], the aptamer binding inhibition is -1% (inactive). Also, the response in [5] was 59.8% (active); in test [7], 5.97% (inactive). In addition, in test [8], the binding (% of control) was 109% (inactive). Further, the efflux inhibition (fraction of control) in test [9] is -0.06 (inactive). Further, in test [11], the differentiation response was 10.6% (inactive).
For the molecule `CCOC(=O)c1cc2cc3ccccc3cc2[nH]1`, in test [1], the double positive events amounted to 70.4%. In test [1], the vesicle binding response was 334% (inactive). The inhibition in test [2] was -1.79% (inactive); in test [6], -6.18% (inactive); in test [10], 6% (inactive). The superoxide response (% of plate) in [3] was 81.1% (inactive). The aptamer binding inhibition in test [4] was 1% (inactive). Besides, the response is 15.9% (inactive) in test [5] and -1.49% (inactive) in test [7]. In addition, in test [8], the binding (% of control) was 99.1% (inactive). Also, the efflux inhibition (fraction of control) in test [9] was -0.1 (inactive). Moreover, the differentiation response in [11] was 7.2% (inactive).
